This note sets out measurements from PubChem BioAssay AID589 (National Center for Advancing Translational Sciences (NCATS), 2007).

Hit rate of the full screen: of about 59,000 compounds, about 6,200 (11%) were called active. Inconclusive results (about 9%) are left out. No stated cut-off is given here; in the data, active means max dye-equivalent concentration above about 10 nM; inconclusive means mostly about 1.1 nM to 9.6 nM; inactive means weaker than that. For the sample, actives were picked, then their nearest neighbours and some compounds at random.

The nature of this assay: qHTS Assay for Spectroscopic Profiling in 4-MU Spectral Region. The following applies: compound autofluorescence, 340/450 nm, 4-MU equivalents; hits give high values. In a few lines:
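Intrinsic fluorescence at 340/450 nm (ex/em) was read after 15 min at room temperature in pH 8.0, 100 mM Tris. Each compound concentration expressed as 4-MU-equivalent concentration from a six-point 4-MU standard series on each plate.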
In general terms: Quantitative high-throughput screening tests each substance at several concentrations.
As for `O=C(c1ccco1)N1CCN(CC(=O)N(C2CCCCC2)C2CCS(=O)(=O)C2)CC1` (stereo not given), the max dye-equivalent concentration entry was “inactive”.
For `C=CCNc1nnc(SCC(=O)N2CCCCC2)c2ccccc12`, the max dye-equivalent concentration is 16 nM (active).
Next, `O=C1CC(c2cccc(F)c2)C2=C(CCCC2=O)N1` (stereo not given): “inactive”; `C[N+](C)(CCCCCC[N+](C)(C)CCCN1C(=O)c2cccc3cccc(c23)C1=O)CCCN1C(=O)c2cccc3cccc(c23)C1=O`: 260 nM (active); `FC(F)(F)c1ccccc1-c1nc(-n2ccnc2)c2ccccc2n1`: “inactive”.
On to `CCn1c(SCC(=O)Nc2cc(C)c(Cl)cc2OC)nnc1-c1ccco1`, for which the max dye-equivalent concentration entry was “inactive”.
On to `Cc1cc2nc(-c3ccc(NC(=O)c4cccnc4)cc3)oc2cc1C`, for which the max dye-equivalent concentration was 15 nM (active).
In the case of `COc1ccc(-c2c3c(=O)n(C)c(=O)n(C)c3cn2NC(C)=O)cc1`, the max dye-equivalent concentration is 2200 nM (active).
For the molecule `CCOc1ccccc1N(CC(=O)NC1CCCCC1)C(=O)CCCC(=O)Nc1ccccn1`, the max dye-equivalent concentration result is “inactive”.
With `Cc1cccc(CNc2ccnc(-c3cccnc3)n2)c1`, the max dye-equivalent concentration result is “inactive”.
With `COC(=O)CCNc1ccc2c(c1)OCCO2`, the max dye-equivalent concentration entry is “inactive”.
Consider `Cc1cc(C)c2c(n1)nn1c(N3CCOCC3)cc(C)nc21`, for which the max dye-equivalent concentration was 6300 nM (active).
In the case of `CCCc1cc(=O)oc2c(C)c(O)c(CN3CCCCC3)cc12`, the max dye-equivalent concentration was 7800 nM (active).
For `Cc1cc(C)c2[nH]c(=O)c(C(c3nnnn3Cc3ccc4c(c3)OCO4)N3CCCC3)cc2c1` (stereo not given), the max dye-equivalent concentration entry was “inactive”.
`CCOC(=O)CSc1nc2c(sc(=S)n2CCc2ccccc2)c(=O)n1Cc1ccco1`: the max dye-equivalent concentration result was “inactive”.
Turning to `CCCNS(=O)(=O)c1ccc(CCC(=O)NCc2cccnc2)cc1`, the max dye-equivalent concentration result is “inactive”.
Turning to `Cc1ccc(NC(=O)c2nc[nH]c2C(=O)N2CCCCC2)c(C(=O)c2ccccc2)c1`, the max dye-equivalent concentration result is “inactive”.
As for `CC(=O)c1c(C)n(-c2ccc(N(C)C)cc2)c2ccc(OCC(N)=O)cc12`, the max dye-equivalent concentration entry is “inactive”.
Next, `CC(=O)c1cc(-c2ccccc2)[nH]c1N1CCCC1`: “inactive”; `O=C1c2ccccc2C(=O)N1CCc1nn[nH]n1`: “inactive”.
With `CC(=O)N1CCC2(CCCN(c3ncccn3)C2)CC1`, the max dye-equivalent concentration entry was “inactive”.
For `Cc1ccccc1CSc1nnc(-c2ccccn2)n1N`, the max dye-equivalent concentration result is “inactive”.
As for `C[C@H](NC(=O)OC(C)(C)C)c1nnc(SCC(N)=O)o1`, the max dye-equivalent concentration entry is “inactive”.
Regarding `CN(CCC#N)c1ncnc2scc(-c3ccccc3)c12`, the max dye-equivalent concentration result is “inactive”.
For `Cn1nc(-c2ccc(N3CCOCC3)c(NC(=O)c3ccccc3)c2)c2ccccc2c1=O`, the max dye-equivalent concentration result was “inactive”.
For the molecule `CSCC[C@H](NC(=O)NCc1cccs1)C(=O)O`, the max dye-equivalent concentration result is “inactive”.
Turning to `COC(=O)Nc1nc2ccc(Sc3ccccc3)cc2[nH]1`, the max dye-equivalent concentration is 14 nM (active).
As to `CCOc1ccc2[nH]c(=O)c(CN(Cc3nnnn3CCc3ccccc3)CC3CCCO3)cc2c1` (stereo not given), the max dye-equivalent concentration is 76 nM (active).
On to `O=C1NC(c2cc3c(cc2Cl)OCO3)Oc2ccccc21` (stereo not given), for which the max dye-equivalent concentration entry was “inactive”.
Next, `O=CN1CCN(C2CC(=O)N(c3ccc4c(c3)OCO4)C2=O)CC1` (stereo not given): “inactive”; `O=c1c(-c2ccc3c(c2)OCCO3)c(C(F)(F)F)oc2cc(O)cc(O)c12`: “inactive”; `CCOC(=O)c1[nH]c2ccc(OC)cc2c1NC(=O)CCN1CCN(Cc2ccccc2)CC1`: 57 nM (active).
Next, `O=C1c2ccccc2C(=O)N1c1ccccc1S(=O)C(F)(F)F` (stereo not given): “inactive”; `Cc1ccccc1-c1nnn(CC(=O)c2ccc(S(=O)(=O)N3CCCC3)cc2)n1`: “inactive”; `CC1(C)NC(=O)N(CCOc2cccc(Oc3ccccc3)c2)C1=O`: “inactive”.
Next, `CCOC(=O)c1sc(NC(=O)c2cc(S(=O)(=O)N3CCOCC3)ccc2C)nc1C`: “inactive”.
Turning to `CS(=O)(=O)N1CCC2(CC1)CN(Cc1ccccc1)C2`, the max dye-equivalent concentration result is “inactive”.
With `CCCn1c(O)c(CN2CCCC(C)C2)c(C)c(C#N)c1=O` (stereo not given), the max dye-equivalent concentration is 13 nM (active).
`COc1cccc(-c2cc3nc4c(c(N5CCC6(CC5)OCCO6)n3n2)CCCC4)c1`: the max dye-equivalent concentration is 100 nM (active).
With `O=C(COc1ccc2oc3c(c2c1)CCCC3)Nc1ccccn1`, the max dye-equivalent concentration entry was “inactive”.
On to `c1cnn(-c2cc(N3CCOCC3)ncn2)c1`, for which the max dye-equivalent concentration entry is “inactive”.
As to `O=C(CCC(=O)N1CCN(S(=O)(=O)c2ccccc2)CC1)NC1CCCc2ccccc21` (stereo not given), the max dye-equivalent concentration result was “inactive”.
As for `Cc1ccc(C)c(S(=O)(=O)N2CC(=O)Nc3ccccc32)c1`, the max dye-equivalent concentration entry was “inactive”.
Turning to `CC(C(=O)O)N1C(=O)c2cccc3cccc1c23` (stereo not given), the max dye-equivalent concentration is 15 nM (active).
For the molecule `COC(=O)[C@H](Cc1ccccc1)NC(=O)N1CC(C)OC(C)C1` (stereo not given in full), the max dye-equivalent concentration entry was “inactive”.
Consider `CCNCc1cc2cc(C)ccc2[nH]c1=O`, for which the max dye-equivalent concentration is 49 nM (active).
As for `O=C(c1cc(C(F)(F)F)cc(C(F)(F)F)c1)N1CCC2(CCCN(Cc3ccncc3)C2)CC1`, the max dye-equivalent concentration entry was “inactive”.
`CC1CC(c2ccccc2)n2nc(NC(=O)c3cccs3)nc2N1` (stereo not given): the max dye-equivalent concentration result was “inactive”.
In the case of `O=C(Nc1cccc(F)c1)N1CC2(CCN(C(=O)c3csnn3)CC2)C1`, the max dye-equivalent concentration result is “inactive”.
`CCOc1ccc2nc(NC(=O)CSc3nc4c(c(=O)n(C)c(=O)n4C)n3CC)sc2c1`: the max dye-equivalent concentration result is “inactive”.
Regarding `Cc1noc(COc2ccccc2OCC(O)CNC(C)(C)C)n1` (stereo not given), the max dye-equivalent concentration entry is “inactive”.
Regarding `N#Cc1ccc(CN2CCCC3(CCN(C(=O)c4ccco4)CC3)C2)cc1`, the max dye-equivalent concentration result was “inactive”.
Regarding `CC(=O)N1CCC2(CC1)CCN(c1ccncc1)CC2`, the max dye-equivalent concentration entry was “inactive”.
As for `CCCSc1nc2c(c(=O)[nH]c(=O)n2C)n1CCc1ccccc1`, the max dye-equivalent concentration entry is “inactive”.
Next, `CCN(CC)c1ccc(C(=O)OCC(=O)c2ccco2)cc1`: “inactive”.
For `CN1C(=O)c2ccc(NC(=O)C3CCCCC3)cc2C1=O`, the max dye-equivalent concentration is 230 nM (active).
Regarding `COc1ccc(Cl)cc1NC(=O)c1oc(C)nc1C`, the max dye-equivalent concentration was 15 nM (active).
With `COc1ccccc1CNc1ncnc2ccc(-c3c(C)noc3C)cc12` the entry was “inactive”; with `Cc1ccnc(N2CCC(C(=O)NC3CCCCCC3)CC2)n1`, “inactive”; with `CCOC(=O)CN(C(=O)CN1CCOCC1)c1ccc(Br)cc1`, “inactive”.
Take `CCOc1cc(-c2noc(CCC(=O)N3CCOCC3)n2)ccc1OC`: the max dye-equivalent concentration entry was “inactive”.
Turning to `CCCCC[C@H](O)CCCC(=O)O`, the max dye-equivalent concentration result is “inactive”.
With `O=C(CN1C(=O)NC2(CCCCC2)C1=O)NCCC1=CCCCC1`, the max dye-equivalent concentration entry is “inactive”.
As for `CCOc1ccccc1-n1c(SCC(=O)NCc2ccco2)nnc1-c1ccncc1`, the max dye-equivalent concentration entry is “inactive”.
As to `CCOC(=O)C1=C(CNC2CCCCC2)NC(=O)NC1c1cc(C)ccc1C` (stereo not given), the max dye-equivalent concentration entry was “inactive”.
With `COc1cccc(OC)c1OCCN1CCN(C(=O)c2ccco2)CC1` the entry was “inactive”; with `COc1ccc(N2C(=O)CC(N3CCC(C(N)=O)CC3)C2=O)cc1` (stereo not given), “inactive”; with `COc1ccc(OC)c(N=Cc2c(O)[nH]c3ccccc23)c1`, 59 nM (active).
Next, `COC(=O)Cc1csc(Nc2c(C)n(C)n(-c3ccccc3)c2=O)n1`: “inactive”; `C[C@H](NC(=O)NCCc1ccccc1)C(=O)O`: “inactive”; `CCCC(=O)N(CCc1ccccc1)Cc1nc2ccccc2c(=O)[nH]1`: “inactive”.
On to `CCCCSc1nnc(-c2ccc(NC(=O)CC)cc2)n1C`, for which the max dye-equivalent concentration entry is “inactive”.
For `Cc1nn(C)c(C)c1S(=O)(=O)N1CCc2ccccc21`, the max dye-equivalent concentration entry was “inactive”.
Regarding `COc1ccccc1-c1nc(NCc2cccs2)c2ccccc2n1`, the max dye-equivalent concentration entry was “inactive”.
Next, `CC(=O)Nc1ccc(-c2nn3c(C)nnc3s2)cc1C`: “inactive”.
With `COc1ccccc1NC(=O)c1ccc(C)s1`, the max dye-equivalent concentration entry was “inactive”.
As to `COc1ccc(CCNC(=O)CSc2nnc(-c3cccc(F)c3)o2)cc1OC`, the max dye-equivalent concentration entry is “inactive”.
Consider `COCCn1c(-c2ccc(OC)c(OC)c2)nc2ccccc21`, for which the max dye-equivalent concentration result is “inactive”.
With `CCN(CCCCOC(=O)c1ccc(OC)c(OC)c1)C(C)Cc1ccc(OC)cc1` (stereo not given) the entry was “inactive”.
As to `COc1cccc(Cn2c(=O)c(C)nc3cnc(Oc4ccccc4)nc32)c1`, the max dye-equivalent concentration entry was “inactive”.
With `Cn1c(-c2ccco2)nc2cc3ccccc3cc21` the figure was 890 nM (active); with `CC(=O)Cc1nsc(NC(=O)c2ccc(COc3ccc(C)cc3)o2)n1`, “inactive”.
Next, `C[C@@H]1C[C@H]2[C@@H]3C[C@H](F)C4=CC(=O)C=C[C@@]4(C)[C@]3(F)[C@H](O)C[C@]2(C)[C@@]1(O)C(=O)CO`: “inactive”.
As to `Cc1nc(SCC(=O)Nc2cc(C)on2)c2c(C)c(C)sc2n1`, the max dye-equivalent concentration entry was “inactive”.
With `O=C(Cn1nnc(-c2ccccc2)n1)NCc1ccc2c(c1)OCO2` the entry was “inactive”; with `COc1ccc(-c2cn3ccsc3n2)cc1`, “inactive”.
Regarding `C=CCn1c(=O)c2ccccc2n2c(SCC(=O)N3CCCc4ccccc43)nnc12`, the max dye-equivalent concentration result was “inactive”.
For `Cn1c(COc2ccc(Cl)cc2)nc2ccccc2c1=O`, the max dye-equivalent concentration entry was “inactive”.
Consider `CCN1C(=O)/C(=C2\SC(N3CCCCC3)=NC2=O)c2ccccc21`, for which the max dye-equivalent concentration is 18 nM (active).
For the molecule `COc1ccc(-c2nc3n(c2Br)CCC3)cc1`, the max dye-equivalent concentration entry was “inactive”.
Consider `COc1ccc(CCN(Cc2cc3cccc(C)c3[nH]c2=O)C(=O)N2CCCC2)cc1OC`, for which the max dye-equivalent concentration entry is “inactive”.
For the molecule `O=C1NC(c2ccncc2)Nc2sc3c(c21)CCCC3` (stereo not given), the max dye-equivalent concentration is 59 nM (active).
In the case of `COC(=O)c1cc(C(=O)OC)cc(N2C(=O)CC(N3CCN(c4ccccc4)CC3)C2=O)c1` (stereo not given), the max dye-equivalent concentration result was “inactive”.
`CCNc1nc(SCCOc2ccccc2)nc(N(C)C)n1`: the max dye-equivalent concentration result is “inactive”.
Regarding `CC(C)Cn1c(CCC(=O)O)ccc1-c1cccs1`, the max dye-equivalent concentration is 350 nM (active).
Consider `Cc1ccc(S(=O)(=O)C(C#N)c2nc3ccccc3nc2N2CCCC2)cc1C` (stereo not given), for which the max dye-equivalent concentration is 150 nM (active).
`CCN(CC)C(=O)c1sc(NC(=O)c2ccco2)c(C#N)c1C`: the max dye-equivalent concentration result was “inactive”.
As for `Cc1cc(C(=O)Nc2c(C)n(C)n(-c3ccccc3)c2=O)cs1`, the max dye-equivalent concentration entry was “inactive”.
Regarding `O=C(NCCSc1ccccc1)c1ccco1`, the max dye-equivalent concentration entry was “inactive”.
Take `CCOc1ccc(NC(=O)N2CCN(CC)CC2)cc1`: the max dye-equivalent concentration result is “inactive”.
For the molecule `Cc1cc(C)c2cc(CN(Cc3cccs3)Cc3nnnn3CC3CCCO3)c(=O)[nH]c2c1` (stereo not given), the max dye-equivalent concentration entry is “inactive”.
In the case of `c1ccc2[nH]c(NCCN3CCOCC3)nc2c1`, the max dye-equivalent concentration result was “inactive”.
Next, `CCOC(=O)C1CCN(Cc2coc3ccc(Cl)cc3c2=O)CC1`: “inactive”; `CCOc1ccc(NC(=O)CC2NCCNC2=O)cc1` (stereo not given): “inactive”; `CCN(c1ccccc1)S(=O)(=O)c1cccc(C(=O)O)c1`: “inactive”.
